# In the library only some 13% were active in any assay of this set; here they are far more common.
# USP8 inh = inhibitors of human USP8 deubiquitinase | P40818 | AID 1645853 | purified USP8, Ub-rhodamine cleavage fluorescence, 30 min | 47,000 compounds, 4.2% hits | inhibition, % at 20 µM
# USP30 block = blocks human USP30 ubiquitin-rhodamine cleavage. 47,000 compounds, 5.3% hits. inhibition, % at 25 µM. purified USP30, Ub-rhodamine cleavage fluorescence. Q70CQ3
# USP17 inh = human USP17-like deubiquitinase inhibition. 47,000 compounds, 6.5% hits. A8MUK1. inhibition, % at 50 µM. purified USP17, Ub-rhodamine cleavage fluorescence, 3 h
# USP7 block = human USP7 deubiquitinase inhibition; Q93009; purified USP7, Ub-rhodamine cleavage fluorescence; inhibition, % at 20 µM; 47,000 compounds, 0.3% hits; AID 1645854
# USP28 block = inhibitors of human USP28 deubiquitinase; Q96RU2; purified USP28, Ub-rhodamine cleavage fluorescence, 30 min; inhibition, % at 25 µM; 47,000 compounds, 3% hits
# USP10 block = inhibitors of human USP10 deubiquitinase | 47,000 compounds, 1.1% hits | AID 1645856 | inhibition, % at 20 µM | purified USP10, Ub-rhodamine fluorescence, 60 min
# Starred values were filed as active, the others as inactive; i = inactive. No stated cut-off is given here; in the data, active means inhibition above about 30%; inactive means the rest.
SMILES,USP8 inh,USP30 block,USP17 inh,USP7 block,USP28 block,USP10 block
CC(CCc1ccccc1)NC(=O)c1cc(-c2ccc(Cl)c(Cl)c2)nc2ccccc12 (centres undefined),0.0,-31.6,15.8,4.9,-1.4,2.1
COc1cc(Cl)c(C)cc1NC(=O)Cn1c(=O)n(CC(=O)NCc2ccco2)c(=O)c2ccccc21,63.5*,28.3,49.8*,-22.0,38.5*,42.6*
COc1cccc(-c2[nH]ncc2CN2CCc3nc(N4CCN(C)CC4)[nH]c(=O)c3CC2)c1,-49.0,-0.1,-12.4,3.8,0.4,-1.2
CN(C(=O)c1noc2c1CCc1sccc1-2)c1ccccc1F,-7.2,-4.2,-6.8,6.3,-2.3,3.4
COc1cccc(CC2(Cc3cccc(OC)c3)C(=O)N(Cc3ccccn3)C(=O)c3ccccc32)c1,27.1,35.9*,21.3,12.1,7.9,2.5
COc1ccc(-c2nn(-c3ccccc3)c3[nH]c(=O)c(CNc4ccc5c(c4)OCCO5)cc23)cc1OC,78.3*,-35.8,43.5*,30.6*,10.1,23.3
O=c1c2cc(Cl)ccc2ncn1Cc1csc(-c2ccccc2)n1,28.0,43.6*,21.8,7.8,15.8,12.4
Cc1ccccc1Cn1c(=O)n(Cc2ccco2)c(=O)c2ccccc21,18.8,26.2,27.7,7.3,15.0,2.2
CCN(CC)S(=O)(=O)c1ccc2c(c1)nc(CCC(=O)Nc1ccc(C)c(Cl)c1)n2CC,-14.6,38.5*,-11.6,9.3,-4.8,-2.4
Cc1ccc(C)c2[nH]c(=O)c(CN(CC3CCCO3)S(=O)(=O)c3ccccc3Cl)cc12 (centres undefined),18.9,33.0*,14.1,1.7,19.8,3.5
Cn1c(CCN2CCCCC2)nc2cc(NC(=O)c3ccc(Cl)cc3)ccc21,6.4,-16.6,32.8*,-1.8,9.4,-10.5
N#Cc1c2c(c(-c3ccccc3)n3c1nc1ccccc13)CCC2,-6.6,-38.4,43.1*,4.7,-0.4,-4.5
O=C(C1CCCCC1)N1CCC[C@@H]1Cn1nnc(-c2cccnc2)n1,-2.1,18.9,17.5,-1.0,20.5,-0.1
COC(=O)C1CCN(C(=O)CC[C@H]2CNC(=O)[C@@H]3[C@@H](CCN3Cc3ccccc3)N2C)CC1,19.3,-7.7,-78.1,-20.3,14.4,3.3
O=c1c2[nH]c3ccc(Br)cc3c2ncn1CCN1CCNCC1,8.1,39.8*,38.1*,-5.9,12.3,-3.5
COc1ccc(NC(=O)C(=O)NCc2cccnc2)c(OC)c1,5.9,4.0,-2.8,4.3,-6.7,3.1
Clc1cncc(Oc2nc(-c3cccnc3)nc3ccccc23)c1,6.2,7.7,62.6*,-3.2,-3.8,-2.8
O=C(OCc1ccc(Br)cc1)c1ccc2ccccc2n1,25.9,22.9,22.2,4.1,81.6*,11.6
O=C(O)CNC(=O)c1ccc2nc(-n3cccc3)sc2c1,-8.9,-117.0,-45.2,0.0,-16.7,-5.6
O=C(COC(=O)c1ccccc1OCc1ccccc1)Nc1ccc(Cl)cc1,11.9,34.4*,21.0,-5.0,36.2*,10.6
COc1ccc(NCc2nnc(SCC(=O)Nc3cccc4ccccc34)n2C)cc1,45.2*,19.2,20.4,-2.6,6.4,5.3
O=C(Nc1cccc(Cl)c1)c1ncn2c1CNS(=O)(=O)c1ccccc1-2,22.7,36.0*,33.4*,-60.9,66.2*,37.0*
CC(C)(C)c1ccc(N=C2C(=O)N(Cc3ccccc3)c3ccccc32)cc1,25.6,22.8,2.2,-6.9,14.6,3.1
O=C(Nc1ccc(Cl)cc1)C1CCCN(c2cnccn2)C1 (centres undefined),6.1,27.2,33.2*,-4.3,9.2,-0.4
Cc1ccc(-c2nsc(NC(=O)COc3ccccc3C)n2)cc1,6.2,-187.6,-19.1,-6.2,-13.0,-3.4
O=C(NC1(O)C(=O)c2ccccc2C1=O)c1cccc2c1-c1ccccc1C2=O,95.5*,45.2*,91.2*,-63.8,15.3,9.1
Cc1nc2c(c(=O)n1CC(=O)Nc1ccccc1)CCN(Cc1ccccc1)C2,-35.1,2.8,-9.7,2.9,1.8,-2.0
